Mcl1-Bid inh = Mcl-1/Bid interaction inhibition. Q07820. TR-FRET Mcl-1/Bid-Dy647 peptide binding, 1536-well. 220,000 compounds, 0.97% hits. inhibition, % at 21.7 µM;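 active means compounds that cut the binding signal by more than half at the single screening dose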;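 further: His-tagged Mcl-1 with europium anti-His antibody binding Bid BH3 peptide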
Target sequence (Q07820 whole entry, looked up): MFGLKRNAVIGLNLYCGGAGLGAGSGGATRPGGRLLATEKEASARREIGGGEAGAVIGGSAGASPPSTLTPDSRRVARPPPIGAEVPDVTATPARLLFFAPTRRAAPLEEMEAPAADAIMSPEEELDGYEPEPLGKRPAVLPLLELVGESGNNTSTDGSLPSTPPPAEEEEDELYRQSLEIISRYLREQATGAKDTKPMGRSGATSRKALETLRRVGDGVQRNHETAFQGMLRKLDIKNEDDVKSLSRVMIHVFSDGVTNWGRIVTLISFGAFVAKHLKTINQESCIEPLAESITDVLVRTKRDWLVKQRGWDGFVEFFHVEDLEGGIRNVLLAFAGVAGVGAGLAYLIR
p47phox inh = blocks human p47phox regulatory protein of NADPH oxidases | 220,000 compounds, 0.53% hits | AID 1274 | P14598 | inhibition, % at 24.7 µM | p47phox/p22phox peptide binding, fluorescence polarization, 2 h;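 active means inhibition above about 30%, limit read from the data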
14-3-3 Bad inh = disrupts binding of bovine 14-3-3 zeta to phospho-Bad peptide. inhibition, % at 21.7 µM. TR-FRET 14-3-3zeta/Dy647-pBad peptide displacement, 1 h. 220,000 compounds, 0.71% hits. P63103;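 active means inhibition above about 70%, limit read from the data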
Target sequence (P63103 whole entry, looked up): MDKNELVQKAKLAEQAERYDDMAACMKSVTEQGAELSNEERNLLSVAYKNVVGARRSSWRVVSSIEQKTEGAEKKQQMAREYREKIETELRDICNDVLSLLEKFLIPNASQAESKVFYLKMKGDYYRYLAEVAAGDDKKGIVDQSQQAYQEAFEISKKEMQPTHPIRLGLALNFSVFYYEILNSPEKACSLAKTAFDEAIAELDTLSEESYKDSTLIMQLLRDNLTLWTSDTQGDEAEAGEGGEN
Mcl-1 Bim block = inhibitors of Bim-Mcl-1 interaction, human; Q07820; inhibition, % at 10 µM; Bead-based flow cytometry, Bim peptide-Mcl-1 binding; 190,000 compounds, 0.1% hits; in the data active means inhibition above about 40%
Mcl1 Noxa PPI = Mcl-1/Noxa interaction inhibition; AID 1022; Q07820; inhibition, % at 21.7 µM; TR-FRET Mcl-1/Noxa peptide binding, 2 h; 220,000 compounds, 1.5% hits;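 active means compounds that cut the protein-peptide binding signal by more than 50% relative to plate controls in a single-dose test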;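 further: His-tagged Mcl-1 with rhodamine Noxa BH3 peptide and terbium anti-His antibody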
Large screens that a line does not name were inactive; [ ] = another dose, or the depositor's remark. Most compounds without a hit are left out; they make up all but 3.2% or so of the library.

Cc1ccc2nc(C)cc(C(=O)OCC(=O)Nc3cccnc3Cl)c2c1	none
CCN(CC)C(=O)C1CCCN(c2ccc([N+](=O)[O-])cc2/C=N/NC(=O)c2cccc([N+](=O)[O-])c2)C1 (centres undefined)	Mcl1-Bid inh 63
Oc1[nH]c2ccccc2c1N=Nc1ccccc1	none (no result: Mcl-1 Bim block)
COc1ccc(/C=C(\NC(=O)c2ccc(C)cc2)C(=O)Nc2c(C)n(C)n(-c3ccccc3)c2=O)cc1	none
COC(=O)N/N=C/c1ccc([N+](=O)[O-])s1	none
COc1cc(/C=C(/C#N)c2nc3ccccc3[nH]2)ccc1OCC(=O)Nc1ccccc1C	Mcl1-Bid inh 67 (no result: 14-3-3 Bad inh)
CCOCCCNC(=O)/C=C1\Sc2ccccc2N(Cc2ccccc2F)C1=O	none
CCOC(=O)N1CCN(CC(=O)Nc2ccc(F)cc2F)CC1	none
O=C(Cc1csc(N2CCOCC2)n1)N/N=C/c1ccc(O)c(O)c1O	Mcl1 Noxa PPI 84.8
CCOc1ccc(NC2OC(CO)C(O)C(O)C2O)c([N+](=O)[O-])c1 (centres undefined)	none
CCCn1c(=O)c(C#N)cn(C2CC2)c1=O	none (no result: Mcl-1 Bim block)
CSc1nnc2c3cc(C)ccc3n(Cc3ccccc3)c2n1	14-3-3 Bad inh 88[fluorescence artefact?]
COCCNC(=O)/C(C#N)=C/c1ccc(OC(=O)c2cccs2)c(OC)c1	p47phox inh 113.4
CC(=O)/C(=N\Nc1ccc(C)cc1)Sc1nncn1C	none
COc1ccc(Nc2cc(C(=O)NCCCN3CCN(C)CC3)c3ccccc3n2)cc1OC	p47phox inh 73
COC(Cn1cc(C)c(=O)[nH]c1=O)OC	none
COc1ccc(Cl)cc1NC(=O)C(C)N1CCN(C/C=C/c2ccccc2)CC1 (centres undefined)	Mcl1-Bid inh 51.3, 14-3-3 Bad inh 76.4
CCCCN(C)C(=O)c1coc(=O)c2ccccc12	Mcl1-Bid inh 94.2 (no result: 14-3-3 Bad inh)
CC(=O)c1ccc(Nc2ccc(-c3ccccc3F)nn2)cc1	none
CCOC(=O)C(=CNNc1cccc(Cl)c1)C(=O)OCC	Mcl1 Noxa PPI 52 (no result: Mcl-1 Bim block)
O=C(N/N=C/c1cc2cc3c(cc2nc1Cl)OCCO3)c1ccccc1O	Mcl1-Bid inh 60, Mcl1 Noxa PPI 71
O=C(NC(=S)Nc1ccc(-c2nc3ncccc3o2)cc1)c1ccccc1F	none
CC(NC(=O)c1noc2c1CCCC2)c1ccccc1 (centres undefined)	none
Cc1ccc(N(CC(N)=O)C2SC(=O)N(C)C2=O)cc1 (centres undefined)	14-3-3 Bad inh 80.4
N#Cc1ccc(C(=O)Nc2ccc([N+](=O)[O-])cc2)c(F)c1	none
O=C(CSc1ncc(-c2ccccc2)[nH]1)Nc1ccccc1	p47phox inh 33
O=C(Nc1ccc(N2CCOCC2)cc1)c1ccc(Cl)nc1	none
O=C(Nc1ccc(NS(=O)(=O)c2ccccc2)cc1)c1cccnc1	none
CN(C)CCOc1ccccc1-c1ccccc1	14-3-3 Bad inh 72.0
O=c1[nH]c(CN2CCN(c3ccc(O)cc3)CC2)nc2scc(-c3ccc(Cl)cc3)c12	Mcl1 Noxa PPI 66.3
COC(=O)c1ccc(COc2ccc(/C=N/NC(N)=S)cc2)o1	none (no result: Mcl-1 Bim block)
COc1ccc(C)cc1-n1nnnc1SC/C(O)=C(\C#N)c1nc2ccccc2[nH]1	none
Cc1ccc(C(=O)O)cc1-c1ccc(/C=C2/NC(=O)N(c3ccccc3)C2=O)o1	Mcl1 Noxa PPI 70
O=c1c(O[C@@H]2O[C@H](CO)[C@H](O)[C@H](O)[C@H]2O)c(-c2ccc(O)c(O)c2)oc2cc(O)cc(O)c12	none
CCCCCCC(=O)N=Nc1c(O)[nH]c2ccc([N+](=O)[O-])cc12	none
CCN(CC)S(=O)(=O)c1cc(NC(=O)Cn2ncc(Cl)c(Cl)c2=O)ccc1C	Mcl1 Noxa PPI 78 (no result: Mcl-1 Bim block)
COc1nc2ccccc2nc1OC	none
COc1cc(/C=C(\C#N)c2nc3ccccc3[nH]2)ccc1OC(=O)c1ccco1	none
O=c1cc(-c2ccc([N+](=O)[O-])cc2)nc2cc(-c3ccc(Cl)cc3)[nH]n12	Mcl1-Bid inh 87, 14-3-3 Bad inh 89[fluorescence artefact?], Mcl1 Noxa PPI 97
OC(CNC1CCCCC1)COCCOc1ccc(Br)cc1 (centres undefined)	Mcl-1 Bim block 49.0
NC(=O)C1CCN(Cc2nc3cc(C(F)(F)F)ccc3c(=O)[nH]2)CC1	none (no result: Mcl-1 Bim block)
CCOc1ccc(-c2nc(CCl)cs2)cc1OC	none
COc1ccccc1NS(=O)(=O)c1cccc(NC(=O)C2CC(=O)N(Cc3ccccc3)C2)c1 (centres undefined)	Mcl1-Bid inh 88.3
O=C(NC(=S)Nc1ccccc1N1CCOCC1)c1ccc(-c2ccccc2F)o1	none (no result: Mcl-1 Bim block)
CC1CCc2c(sc3ncn(CC(=O)N=Nc4c(O)[nH]c5ccccc45)c(=O)c23)C1 (centres undefined)	Mcl1-Bid inh 68 (no result: Mcl-1 Bim block)
CN(NC(=O)COc1ccccc1)c1ccccc1	Mcl1-Bid inh 94.1
O=C(CC1C(=O)NCCN1Cc1c(F)cccc1Cl)NCc1ccccc1 (centres undefined)	none
CCOc1ccccc1OCC(=O)O	none
CC1(C)Oc2ccc3ccc(=O)oc3c2C(N2CCCCC2)C1O (centres undefined)	none
CCOc1c(O)ccc(/C=C2\SC(=S)NC2=O)c1[N+](=O)[O-]	Mcl1 Noxa PPI 72
CCOC(=O)c1c(COc2ccccc2)oc2ccc(O)cc12	none
CCOc1cc(/C=C(/C#N)c2nc3ccccc3[nH]2)ccc1OCc1ccc(C(=O)O)o1	Mcl1 Noxa PPI 52
Cc1c(NC(=O)c2cccc(NS(C)(=O)=O)c2)c(=O)n(-c2ccccc2)n1C	none (no result: Mcl-1 Bim block)
COc1ccc2c(-c3ccccc3)cc(N3CCOCC3)nc2c1	14-3-3 Bad inh 86[fluorescence artefact?]
Oc1ccc(/C=N/Nc2cccc3cccnc23)c(O)c1	Mcl1 Noxa PPI 61.5
COCC(C)N=C1NN=C(c2c[nH]c3ccccc23)CS1 (centres undefined)	none
COc1ccc(CNC(=O)CNC(=O)c2c(C)nn(C)c2Cl)cc1	none
Cc1ccc(C(=O)Nc2c(-c3cccs3)c(=O)c3ccccc3n2C)cc1	Mcl1-Bid inh 66
CCOC1OC(=O)C(Cl)=C1Nc1cc(C)ccc1C (centres undefined)	none
Nn1c(SCC(=O)NC(=O)NCc2ccco2)nnc1-c1ccc(OC(F)F)cc1	Mcl1 Noxa PPI 96
O=C(NCc1cccnc1)/C(=C/c1ccc(-c2ccc(Cl)cc2)o1)S(=O)(=O)c1ccccc1	none
COc1ccc2nc(/N=C/c3c(C)[nH]n(-c4ccc(C)cc4)c3=O)sc2c1	p47phox inh 34
C=CCn1c(SCC(=O)N2CCCCC2)nnc1-c1ccncc1	none
COCC(C)NC(=S)Nc1ccccc1[N+](=O)[O-] (centres undefined)	none
CC(/C=C1\SC(=S)N(NC(=O)c2ccc(C)cc2)C1=O)=C\c1ccccc1	none
Cc1c(C)n(CC(O)CN2CCCCC2)c2ccccc12 (centres undefined)	none
Cc1c(C(=O)Nc2cccc(N(C)S(C)(=O)=O)c2)cccc1[N+](=O)[O-]	none

Screening data (PubChem BioAssay)
